In PubChem BioAssay AID1645838 (ICCB-Longwood Screening Facility, Harvard Medical School, 2021):
Screen size: about 2,000 compounds; about 100 (5%) were called active. Rule as the data show it: active = z-score above about 2; inactive = the rest. The entries come from a sample that favours actives as a whole.

Experiment: modulators of mitochondrial supercomplex assembly, cell-based, luminescence, Hoechst nuclei count (AID 1645838);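 also: control cybrid cells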;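 as to z-score: higher means more mitochondrial supercomplex formation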
Conditions: Cells, luminescence/Hoechst cell count ratio, supercomplex reporter; for z-score: stronger effect = higher value; for cell count: measured here: cell number, Hoechst nuclei count
[1] = library stock concentration (final well concentration not given) 80 uM
[2] = library stock concentration (final well concentration not given) 400 uM
[3] = library stock concentration (final well concentration not given) 2 mM
[4] = library stock concentration (final well concentration not given) 10 mM
[5] = library stock concentration (final well concentration not given) 46 uM
[6] = library stock concentration (final well concentration not given) 278 uM
[7] = library stock concentration (final well concentration not given) 1.67 mM

CC(O)C(O)C1CNc2nc(N)[nH]c(=O)c2N1 (stereo not drawn)
outcome (library stock 10 mM): inactive; censored for cell count
z-score [1]: -0.395 (inactive)
z-score [2]: -0.667 (inactive)
z-score [3]: -0.491 (inactive)
cell count [1]: 5380
cell count [2]: 5520
cell count [3]: 4750

C#C[C@]1(O)CC[C@@H]2[C@@H]3CCc4cc(O)ccc4[C@@H]3CC[C@@]21C
z-score [1]: -0.386 (inactive)
z-score [2]: -0.396 (inactive)
z-score [3]: -0.217 (inactive)
z-score [4]: -0.397 (inactive)
cell count [1]: 5910
cell count [2]: 5660
cell count [3]: 5810
cell count [4]: 5370

C[C@H](CCCO)[C@H]1CC[C@H]2[C@@H]3[C@H](O)C[C@H]4C[C@H](O)CC[C@]4(C)[C@H]3C[C@H](O)[C@]12C
z-score: -0.0135 (inactive)
cell count: 5570

O=C(Nc1cccc(Br)c1)c1cccc(S(=O)(=O)N2CCCCCC2)c1
z-score [5]: -0.0641 (inactive)
z-score [6]: 0.273 (inactive)
z-score [7]: 0.0446 (inactive)
z-score [4]: -0.0353 (inactive)
cell count [5]: 6460
cell count [6]: 6210
cell count [7]: 6270
cell count [4]: 5890

O=C(O)c1cccc(S(=O)(=O)N2CCc3ccccc3C2)c1
z-score [1]: -0.371 (inactive)
z-score [2]: 0.24 (inactive)
z-score [3]: -0.13 (inactive)
z-score [4]: 0.0481 (inactive)
cell count [1]: 5540
cell count [2]: 4830
cell count [3]: 5230
cell count [4]: 4980

CC(=NNC(=O)c1cccc(S(=O)(=O)N2CCOCC2)c1)c1cc(Cl)ccc1O
outcome (library stock 278 µM): inactive; censored for cell count
z-score [5]: -0.349 (inactive)
z-score [7]: 3.11 (active)
z-score [4]: 3.02 (active)
cell count [5]: 7290
cell count [7]: 2520
cell count [4]: 1770

O=C(O)CCCCCC[C@@H]1[C@@H](CC[C@@H](O)CCc2cccc(C(F)(F)F)c2)[C@H](O)C[C@@H]1O
z-score: -0.0245 (inactive)
cell count: 4710

COc1ccc(-c2nc3cc(F)ccc3s2)cc1OC
z-score: -0.706 (inactive)
cell count: 5090

O=C(O)/C=C/c1ccc(O)c(O)c1
z-score: -0.483 (inactive)
cell count: 5860

O=C(/C=C/c1cccc(C(=O)NO)c1)NO
z-score: 3.39 (active)
cell count: 4470

COc1ccc(/C=C/C(=O)Nc2c(O)cccc2C(=O)O)cc1OC
z-score: -0.476 (inactive)
cell count: 5390

CCCCCCCCCC(=O)N[C@@H](CN1CCOCC1)[C@@H](O)c1ccccc1
z-score: 0.0636 (inactive)
cell count: 5620

CO[C@H]1C[C@@H]2CC[C@@H](C)[C@@](O)(O2)C(=O)C(=O)N2CCCC[C@H]2C(=O)O[C@H]([C@@H](C)C[C@@H]2CC[C@@H](O)[C@H](OC)C2)CC(=O)[C@H](C)/C=C(\C)[C@@H](O)[C@@H](OC)C(=O)[C@H](C)C[C@H](C)/C=C/C=C/C=C/1C
z-score: 2.24 (active)
cell count: 4010

COC1C[C@@H]2CCC(C)[C@@](O)(O2)C(=O)C(=O)N2CCCC[C@@H]2C(=O)O[C@@H](C(C)CC2CCC(n3cnnn3)C(OC)C2)CC(=O)C(C)C=C(C)C(O)C(OC)C(=O)C(C)CC(C)C=CC=CC=C1C (stereo partly drawn)
z-score [1]: 0.366 (inactive)
z-score [2]: 0.334 (inactive)
z-score [3]: 0.739 (inactive)
z-score [4]: 1.14 (inactive)
cell count [1]: 4410
cell count [2]: 4360
cell count [3]: 4240
cell count [4]: 3590

COC1CC2CCC(C)C(O)(O2)C(=O)C(=O)N2CCCCC2C(=O)OC(C(C)CC2CCC(O)C(OC)C2)CC(=O)C(C)C=C(C)C(O)C(OC)C(=O)C(C)CC(C)C=CC=CC=C1C (stereo not drawn)
z-score [1]: 0.756 (inactive)
z-score [2]: 0.731 (inactive)
z-score [3]: 1.2 (inactive)
z-score [4]: 1.21 (inactive)
cell count [1]: 2980
cell count [2]: 3130
cell count [3]: 2660
cell count [4]: 2720

Cc1ccc(C(=O)Nc2ccc(Oc3cc4cnn(C)c4cc3-c3cn[nH]c3)c(F)c2)c(=O)n1-c1ccc(F)cc1
z-score [5]: -0.888 (inactive)
z-score [6]: -0.95 (inactive)
z-score [7]: -1.73 (inactive)
z-score [4]: -2.48 (inactive)
cell count [5]: 7640
cell count [6]: 6950
cell count [7]: 7070
cell count [4]: 6390

CC/C=C\C/C=C\C/C=C\C/C=C\C/C=C\CCCC(=O)O[C@H](COCCCCCCCCCCCCCCCC)COP(=O)([O-])OCC[N+](C)(C)C
z-score: -1.23 (inactive)
cell count: 5300

CCCCC[C@H](O)/C=C/[C@@H]1[C@@H](C/C=C\CCCC(=O)NC(CO)CO)[C@@H](O)C[C@H]1O
z-score: -0.166 (inactive)
cell count: 5460

Cn1cc(CNCC2CCN(c3ncc(C(=O)NO)cn3)CC2)c2ccccc21
outcome (library stock 400 µM): inactive; censored for cell count
outcome (library stock 2 mM): inactive; censored for cell count
outcome (library stock 10 mM): inactive; censored for cell count
z-score [1]: 10.5 (active)
cell count [1]: 1710

COc1cc(C(=O)NS(=O)(=O)c2ccccc2C)ccc1Cc1cn(C)c2ccc(NC(=O)OC3CCCC3)cc12
z-score: -0.169 (inactive)
z-score [1]: -0.186 (inactive)
z-score [2]: 0.251 (inactive)
z-score [3]: -0.394 (inactive)
z-score [4]: 0.0319 (inactive)
cell count: 4650
cell count [1]: 5870
cell count [2]: 5520
cell count [3]: 5910
cell count [4]: 4990

CN1CCc2c(c3ccccc3n2Cc2ccc(C(=O)NO)cc2)C1
z-score [5]: -0.165 (inactive)
z-score [6]: -0.118 (inactive)
z-score [7]: -0.0772 (inactive)
z-score [4]: 0.0302 (inactive)
cell count [5]: 5170
cell count [6]: 5040
cell count [7]: 4790
cell count [4]: 4770

Nc1nc(OC(c2ccc(-c3cccc(F)c3)cc2)C(F)(F)F)cc(-c2ccc(CC(N)C(=O)O)cc2)n1 (stereo not drawn)
z-score [1]: -0.00893 (inactive)
z-score [2]: -0.406 (inactive)
z-score [3]: -0.0477 (inactive)
z-score [4]: -0.333 (inactive)
cell count [1]: 4780
cell count [2]: 5340
cell count [3]: 4660
cell count [4]: 4880

CCCCCC(=O)CC[C@H]1C(=O)C[C@H](O)[C@@H]1C/C=C\CCCC(=O)O
z-score: 0.618 (inactive)
cell count: 5420

COc1cc(NS(C)(=O)=O)ccc1Nc1c2ccccc2nc2ccccc12
outcome (library stock 2 mM): inactive; censored for cell count
outcome (library stock 10 mM): inactive; censored for cell count
z-score [1]: 0.627 (inactive)
z-score [2]: 2.51 (active)
cell count [1]: 4290
cell count [2]: 2280

CS(=O)(=O)Nc1ccc([N+](=O)[O-])cc1Oc1ccccc1
z-score: 1.64 (inactive)
cell count: 4310

CN1CCN(c2ccc(Nc3c4ccccc4nc4ccccc34)cc2)CC1
outcome (library stock 2 mM): inactive; censored for cell count
outcome (library stock 10 mM): inactive; censored for cell count
z-score [5]: 0.226 (inactive)
z-score [1]: -0.0401 (inactive)
z-score [6]: 0.109 (inactive)
z-score [2]: 1.07 (inactive)
z-score [7]: 0.208 (inactive)
cell count [5]: 6220
cell count [1]: 5080
cell count [6]: 5990
cell count [2]: 4020
cell count [7]: 6120

COCC(c1ccc(C(F)(F)F)cc1)N1CCN(C2(C)CCN(C(=O)c3c(C)ncnc3C)CC2)CC1C (stereo not drawn)
z-score [1]: -0.275 (inactive)
z-score [2]: -0.0621 (inactive)
z-score [3]: -0.0993 (inactive)
z-score [4]: 0.309 (inactive)
cell count [1]: 6100
cell count [2]: 5370
cell count [3]: 5980
cell count [4]: 5030
